Assay results published in PubChem BioAssay.

Each compound was assayed against Left-right determination factor 2 (Homo sapiens) (UniProt O00292) (assay: small molecules binding LEFTY2 protein – biochemical, small-molecule microarray, 635 nm fluorescence scan, primary screen (AID 1110)). Details: higher = more signal.
Left-right determination factor 2 (Homo sapiens), sequence (O00292 whole entry, looked up): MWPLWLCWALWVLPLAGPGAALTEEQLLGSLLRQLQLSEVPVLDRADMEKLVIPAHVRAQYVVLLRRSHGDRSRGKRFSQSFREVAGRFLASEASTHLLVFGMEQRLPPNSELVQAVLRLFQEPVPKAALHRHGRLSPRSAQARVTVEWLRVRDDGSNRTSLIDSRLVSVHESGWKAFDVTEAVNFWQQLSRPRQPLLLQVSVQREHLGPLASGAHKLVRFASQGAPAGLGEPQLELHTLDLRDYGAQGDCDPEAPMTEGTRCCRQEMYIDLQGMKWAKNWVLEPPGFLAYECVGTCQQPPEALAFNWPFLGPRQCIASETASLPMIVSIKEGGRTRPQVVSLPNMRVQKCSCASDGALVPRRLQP

Row | SMILES | composite z-score
1 | CCN(CC)c1ccc(N2CC=CC34O[C@@H]5C=CCOC(=O)[C@@H]5[C@H]3C(=O)N(CCO)[C@@H]4C2=O)cc1 (some centres undefined) | -2.26
2 | CCOC(=O)C1=CC[C@@H](c2ccccc2)N(S(=O)(=O)C[Si](C)(C)C)[C@H]1c1ccccc1 | 0.618
3 | CN(C)CCCC[C@@H]1NC(=O)[C@@H]2C[C@H](C(=O)NCc3ccc(F)cc3)[C@H](c3ccc(O)cc3)N2C1=O | -0.275
4 | C=CCOC(=O)[C@H]1[C@@H]2C(=O)O[C@@H](c3ccccc3)[C@@H](c3ccccc3)N2[C@@H](c2ccc(OCCOC(=O)[C@@H]3C[C@@H]4C(=O)N[C@@H](CC(C)C)C(=O)N4[C@@H]3c3ccc(O)cc3)cc2)[C@]12C(=O)Nc1ccc(I)cc12 | 0.835
5 | COCCCNC(=O)[C@@H]1c2ccccc2C(=O)N(C2CCCCC2)[C@H]1c1ccc(CO)cc1 | -1.22
6 | CN(C)CCCC[C@@H]1NC(=O)[C@H]2C[C@@H](C(=O)NCc3ccc(F)cc3)[C@@H](c3ccc(O)cc3)N2C1=O | 1.15
7 | COc1ccc(C#Cc2ccc3c(c2)[C@]2(C(=O)N3)[C@H](C(=O)Nc3nc4ccccc4s3)[C@H]3C(=O)O[C@H](c4ccccc4)[C@H](c4ccccc4)N3[C@@H]2c2ccc(OCCO)cc2)cc1 | 0.651
8 | C=CCC(OC(C)=O)[C@@H]1[C@@H](N(Cc2ccc(-c3cccc(C(F)(F)F)c3)o2)C(=O)c2cccc3ccccc23)c2cc(OCCCO)ccc2N1C(=O)c1ccc2ccccc2n1 (some centres undefined) | -0.309
9 | C[N+](C)(C)CCCC[C@@H]1NC(=O)[C@H]2C[C@@H](C(=O)NCCCCCNC(=O)CS)[C@@H](c3ccc(O)cc3)N2C1=O | 0.355
